Assay outcomes deposited in PubChem by Milwaukee Institute for Drug Discovery.
NS3h inh CB: blocks HCV NS3 helicase binding to DNA. NS3h Cy5-dT15 DNA binding, fluorescence polarization. inhibition, % at 100 µM. 16,000 compounds, 1.6% hits;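 active = inhibition above the average over every tested compound plus 3 SD, cut at about 40% in these data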
Cy5 interf NS3h: enhances or quenches Cy5 fluorescence in NS3h assay; Cy5-dT15 DNA with NS3h, fluorescence interference; actives lie on both sides; signal over control mean, under 1 quenches; fluorescence interference ratio at 100 µM; 16,000 compounds, 6% hits;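 active = compound fluorescence over control fluorescence at most 0.8, a quencher, or at least a set upper limit, an enhancer; inactive = ratio between 0.8 and the set upper limit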
Numbers without * were called inactive. The list is not random: actives were taken first. Their share in the collection is about 7.6%.

SMILES | NS3h inh CB | Cy5 interf NS3h
CC(=O)Nc1ccc(NC(=O)COc2ccccc2)cc1 | 18 | 1.1
COc1ccc(C2CC(C(F)(F)F)n3nc(C(=O)NCc4cccs4)cc3N2)cc1OC (stereo not given) | -3 | 0.91
Cc1ccccc1C(=O)Nc1ccc(-c2cnc(-c3ccc(NC(=O)c4ccccc4C)cc3)nc2)cc1 | 18 | 0.75*
COCCNC(=O)c1cc2n(n1)C(C(F)(F)F)CC(c1ccc(F)cc1)N2 (stereo not given) | 2 | 1
C/C(=N/NC(N)=O)C1CC1(C)C(C)(C)C (stereo not given) | 44* | 1
O=C(CSc1ccccn1)OCC(=O)c1ccc(Br)cc1 | 4 | 0.64*
CC1=C(C#N)c2nc(N)c(C#N)c(C)c2/C1=C\c1ccc(I)o1 | 2 | 1.1
O=S(=O)(Nc1ccc(Br)cc1)c1ccc(Cl)cc1 | 10 | 0.79*
Nc1ccc[n+](CC(=O)c2ccccc2)c1 | -14 | 0.75*
Clc1ccc(Cn2nnc(-c3ccccc3)n2)c(Cl)c1 | 8 | 0.93
O=C(N/C(=C/c1cccs1)C(=O)N1CCOCC1)c1ccccc1 | -2 | 0.98
CC1=NN(c2ccc(S(N)(=O)=O)cc2)C(=O)/C1=C\c1cccc(Br)c1 | 42* | 0.81
COc1ccc(Cl)cc1NC(=O)C1=C(C)NC(=O)NC1c1ccccc1Cl (stereo not given) | 15 | 0.93
COc1ccc(-c2c(-c3ccc(Cl)cc3)nn(-c3ccccc3)c2N)cc1OC | 19 | 0.9
Cc1ccc(C(=O)N/C(=C\c2ccc(Cl)cc2)C(=O)NCC(C)C)cc1 | 41* | 0.96
COC(=O)CN1C(=O)/C(=C/c2cc(OC)ccc2OC)SC1=S | 10 | 1
O=C1NC(=O)C(=Cc2ccc(-c3cc(Cl)c([N+](=O)[O-])cc3Cl)o2)C(=O)N1 | -141 | 0.04*
Cc1[nH]oc(=O)c1N=Nc1ccc([N+](=O)[O-])cc1 | 0 | 1
COCCOC(=O)c1c(C)oc2ccc(OCC(=O)c3ccccc3)cc12 | 18 | 0.81
CCOc1cc(/C=C2/SC(=S)N(C)C2=O)ccc1OCc1ccccc1Cl | 12 | 1.2*
O=c1oc(-c2ccc(Cl)cc2Cl)nc2ccccc12 | 7 | 1.2
O=C(c1cc(N2CCCCC2)c(F)cc1[N+](=O)[O-])N1CCCCC1 | -6 | 0.95
O=C(Nc1ccccc1C(=O)Nc1ccccn1)c1ccc([N+](=O)[O-])cc1 | -45 | 0.75*
COC(=O)c1ccccc1NC(=O)C1CN(S(=O)(=O)c2ccccc2)CCN1S(=O)(=O)c1ccccc1 (stereo not given) | 2 | 1
O=C(C1=C(O)C(=O)N(c2ncc(S(=O)(=O)c3ccc([N+](=O)[O-])cc3)s2)C1c1ccc(F)cc1)c1ccco1 (stereo not given) | 11 | 0.79*
SMILES | NS3h inh CB | Cy5 interf NS3h
Cc1cc(-c2ccccc2)nc2cc(C(=O)Nc3ccc(Cl)cc3)nn12 | 6 | 0.93
COc1ccc(C(=O)Oc2cccc(C(=S)N3CCOCC3)c2)cc1 | 14 | 0.96
CCOC(=O)c1c(-c2ccccc2)oc2ccc(OCC(=O)O)cc12 | 16 | 0.88
O=S(=O)(Nc1ccc(O)c(-c2c(O)ccc3ccccc23)c1)c1ccccc1 | 3 | 0.89
O=C1S/C(=C/c2ccc(Cl)cc2Cl)C(=O)N1c1ccccc1 | 3 | 0.99
C=CCN1C(=O)NC(=O)C(=Cc2ccc(C(C)C)cc2)C1=O | 6 | 0.99
CC(Sc1nnc(-c2cccnc2)o1)C(=O)c1ccccc1 (stereo not given) | 2 | 1
COc1cc([N+](=O)[O-])ccc1N=S(C)C | -7 | 0.93
CC(C)OC(=O)c1cc2nc(-c3cccs3)cc(C(F)(F)F)n2n1 | 10 | 0.66*
COC(=O)/C(=C\C=C\N(C)c1ccccc1)C(C)=O | -7 | 1.1
O=C1C=CC(=O)N1c1ccc(SC(F)F)cc1 | 20 | 0.99
CCOc1cc(/C=C2/SC(=S)N(CC)C2=O)ccc1OC(=O)c1cccc([N+](=O)[O-])c1 | 2 | 1
CCOc1cc(C=O)cc(I)c1OCc1ccccc1Cl | 9 | 0.64*
O=C(CC1c2ccccc2Oc2ccccc21)NCCOc1ccccc1 | 38 | 0.67*
COc1ccc(OC)c(/C=C2N=C(/C=C/c3ccccc3)OC/2=O)c1 | 7 | 0.92
O=C(CCCC(=O)OCC(F)(F)C(F)F)Nc1ccc(NC(=O)CCCC(=O)OCC(F)(F)C(F)F)cc1 | 3 | 0.62*
Cc1ccc(OCCOc2ccc(Br)cc2/C=C2/SC(=S)N(C)C2=O)cc1 | 32 | 1
Cn1ccnc1/C=C(/OC(=O)c1ccc(Cl)cc1)c1ccc(Cl)cc1 | -4 | 0.98
Cc1c(OC(C)C(=O)O)ccc2c3c(c(=O)oc12)CCC3 (stereo not given) | 6 | 1.1
COc1cc(/C=C2/SC(=S)N(CC(=O)Nc3cccc(C(=O)O)c3)C2=O)cc(OC)c1OC | 15 | 1
Nc1nc(-c2cccs2)c(NC(=O)c2ccccc2)s1 | 6 | 0.91
CN(C)/C(=N\OC(=O)c1ccc([N+](=O)[O-])cc1)c1nonc1N | 19 | 0.67*
CC(Oc1ccc(Cl)cc1Cl)C(=O)NCCN(C)C (stereo not given) | 4 | 0.71*
O=c1c(-c2cccs2)[n+]([O-])c2ccccc2n1O | -16 | 0.87
O=C(CO/N=C\c1ccccc1)N=Nc1c(O)[nH]c2ccc(Br)cc12 | -6 | 0.78*
SMILES | NS3h inh CB | Cy5 interf NS3h
Cc1cc(/C=C2/NC(=S)NC2=O)c(C)n1-c1ccc(Br)cc1 | -1 | 1.1
CC(=O)CC1(O)C(=O)Nc2ccc(Br)cc21 (stereo not given) | -4 | 1
O=C1S/C(=C/c2ccc3c(c2)OCO3)C(=O)N1CN1CCCC1 | -8 | 0.57*
CSc1ccccc1NC(=O)c1nn2c(c1Br)NC(c1cccs1)CC2C(F)(F)F (stereo not given) | 9 | 0.74*
O=C(C1CC1c1ccccc1)N1CCN(C(c2ccccc2)c2ccccc2)CC1 (stereo not given) | 6 | 0.92
COc1cc(C(=O)Nc2ccc(NC(C)=O)cc2)c([N+](=O)[O-])cc1OC | 10 | 1
O=C(Nc1ccc(NC(=O)c2ccc(Cl)cc2Cl)cc1)c1ccc(Cl)c(Cl)c1 | -17 | 0.97
O=C(Nc1cccc(C(F)(F)F)c1)c1nn2c(c1Br)NC(c1cccs1)CC2C(F)(F)F (stereo not given) | 12 | 1
Cc1cc(Br)cc(C)c1NC(=O)COc1ccccc1 | 20 | 1
COc1cc(/C=C2/C(=O)NN(c3ccc(C)c(C)c3)C2=O)cc([N+](=O)[O-])c1O | 10 | 0.72*
Cc1nnc(Nc2ccc3c(c2)ncn3C)c2ccccc12 | 12 | 1.2*
COc1ccc(-c2cn3ccc(C)cc3n2)cc1Br | 18 | 0.82
CCC(=O)c1ccc(N2CCN(S(=O)(=O)c3ccccc3)CC2)c(F)c1 | -13 | 0.96
COc1ccc(S(=O)(=O)N2CCC(CN3C(=O)c4cccc5cccc(c45)C3=O)CC2)cc1 | 9 | 1
COc1cc(C=C2C(=O)NC(=S)NC2=O)cc(Cl)c1OCCOc1ccccc1 | 24 | 0.97
COC(=O)c1ccc(C2C(C(=O)OC(C)C)=C(C)N=C3SCCC(=O)N32)cc1 (stereo not given) | 10 | 0.86
S=C(NCC1(c2ccccc2)CCCC1)Nc1ccccc1 | 15 | 1.1
Cc1ccc(C(=O)Nc2cccc([N+](=O)[O-])c2)o1 | 3 | 1
COc1ccc(C(=O)Nc2ccc(Br)cc2)cc1OC | 17 | 0.81
Cc1ccc(S(=O)(=O)Nc2cccc3ccc[n+](C)c23)cc1 | -15 | 1
Cc1sc(NC(=O)c2ccc(F)cc2)c(C(=O)O)c1C | 14 | 0.7*
